Test results reported in PubChem BioAssay (NCATS).
Records with an inconclusive call do not appear. Entries that show only a call come without a potency. Values without a mark were called inactive. Activity calls are given as the source filed them. Calls follow the shape of the dose curve; as a rule, active = well fitted inhibition curve with a large enough effect; inconclusive = small, poorly fitted or top-dose-only effect; inactive = no such curve, though single readings can be large or run the other way.

What was measured:
[1] = test system: Zika virus NS2B-NS3 protease (unlinked complex); assay: Primary screen GU Rhodamine qHTS for Zika virus inhibitors: Unlinked NS2B-NS3 protease assay (AID 1347159); also: nearly all actives have a fitted effect of over 60% in size; also: potency is read from the fitted curve at half-maximal effect
Method in brief: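 A qHTS format was used, with compound concentrations ranging up to 114 microM. Each compound was preincubated with 25 nM NS2B-NS3 protease, and the substrate was then added at 1.5 microM. Curves were fitted with a 4-parameter Hill model.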

[2] = test system: Zika virus NS2B-NS3 protease (linked construct); assay: Primary screen NINDS Rhodamine qHTS for Zika virus inhibitors (AID 1347160); also: nearly all actives have a fitted effect of over 55% in size
Method in brief: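 Kinetic fluorescence (Ex 480 nm, Em 540 nm) over 15 min with 1.5 microM Rhodamine110 peptide and 25 nM linked protease.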

COC(=O)/C=C/c1ccc(O[C@@H]2O[C@H](CO)[C@@H](O)[C@H](O)[C@H]2O)cc1
Potency [1]: inactive
Potency [2]: inactive

CC1=C2CC(C)(C)CC2C(O)C2=C(C1)C(=O)OC2O (centres undefined)
Potency [1]: inactive
Potency [2]: inactive

CC(=O)/C=C/C1(O)C(C)=CC(=O)CC1(C)C (centres undefined)
Potency [1]: inactive
Potency [2]: inactive

COC(=O)C1C(O)CCC2CN3CCc4c([nH]c5ccccc45)C3CC21 (centres undefined)
Potency [1]: 12.6 µM (active)
Potency [2]: inactive

COC(=O)C(CC1CCCC1)c1ccc(S(C)(=O)=O)cc1 (centres undefined)
Potency [1]: inactive
Potency [2]: inactive

Cc1occc(=O)c1O[C@@H]1O[C@H](CO)[C@@H](O)[C@H](O)[C@H]1O
Potency [1]: inactive
Potency [2]: inactive

CN1CCN(C2=Nc3ccccc3Nc3ccc(O)cc32)CC1
Potency [1]: inactive
Potency [2]: inactive

COc1ccnc2[nH]cc(C(=O)C(=O)N3CCN(C(=O)c4ccccc4)CC3C)c12 (centres undefined)
Potency [1]: inactive
Potency [2]: inactive

C[C@@H]1O[C@@H](O[C@H]2[C@@H]3C=CO[C@@H](O[C@@H]4O[C@H](CO)[C@@H](O)[C@H](O)[C@H]4O)[C@@H]3[C@@]3(CO)O[C@@H]23)[C@H](O)[C@H](O)[C@H]1OC(=O)/C=C/c1ccc(O)cc1
Potency [1]: inactive
Potency [2]: inactive

COc1ccc(CCC(=O)O)c(O[C@@H]2O[C@H](CO)[C@@H](O)[C@H](O)[C@H]2O)c1
Potency [1]: inactive
Potency [2]: inactive

CC1C2=CC(=O)OC2(O)CC2C1C(OC(=O)c1ccccc1)C(OC(=O)c1ccccc1)C1(O)C2(C)CCC(O)C1(C)C(=O)O (centres undefined)
Potency [1]: inactive
Potency [2]: inactive

COc1cc(C(C)=O)ccc1O[C@@H]1O[C@H](CO[C@@H]2OC[C@@H](O)[C@H](O)[C@H]2O)[C@@H](O)[C@H](O)[C@H]1O
Potency [1]: inactive
Potency [2]: inactive

Cc1cc(-c2nncc3c(C(C)(C)C)c(OCc4ncnn4C)nn23)no1
Potency [1]: inactive
Potency [2]: inactive

COC(=O)C(Cc1ccccc1)NC(=O)c1ccccc1 (centres undefined)
Potency [1]: inactive
Potency [2]: inactive

COc1cc(C2CC(=O)Nc3c2cc(Br)c2ccccc32)cc(OC)c1OC (centres undefined)
Potency [1]: inactive
Potency [2]: inactive

COC(=O)C[C@@H]1C(C(=O)O)=CO[C@@H](O[C@@H]2O[C@H](CO)[C@@H](O)[C@H](O)[C@H]2O)/C1=C\COC(=O)/C=C/c1ccc(O)c(OC)c1
Potency [1]: inactive
Potency [2]: inactive

CC1=COC(OC2OC(CO)C(O)C(O)C2O)C2C(CO)CC(OC(=O)/C=C/c3ccc(O)cc3)C12 (centres undefined)
Potency [1]: inactive
Potency [2]: inactive

CC(C)(O)C1OC1C1=CC(=O)C2(C)OC2C1O (centres undefined)
Potency [1]: inactive
Potency [2]: inactive

O=C(OCC1=CC(Cl)C(O)C(OC(=O)c2ccccc2)C1O)c1ccccc1 (centres undefined)
Potency [1]: inactive
Potency [2]: inactive

COc1cc(/C=C/C(=O)O[C@@H]2C[C@@](O)(C(=O)O)C[C@@H](O)[C@@H]2O)ccc1O
Potency [1]: inactive
Potency [2]: inactive

COC(=O)C[C@H]1C(C)(C)[C@H](OC(=O)C(C)C)C2CC3=C4CC(=O)O[C@@H](c5ccoc5)[C@]4(C)CCC3[C@@]1(C)C2=O (some centres undefined)
Potency [1]: inactive
Potency [2]: inactive

C=C[C@@]1(C)CCC2=C([C@H]1OC(C)=O)[C@H](OC(C)=O)CC1[C@](C)(C(=O)OC)CC[C@H](OC(C)=O)[C@]21C (some centres undefined)
Potency [1]: inactive
Potency [2]: inactive

NC[C@@H]1O[C@@H](O[C@@H]2[C@@H](O[C@@H]3O[C@H](CO)[C@@H](O)[C@H]3O)[C@H](O)[C@@H](N)C[C@H]2N)[C@@H](N)[C@H](O)[C@H]1O
activity change, negative = inhibition [1]: 6.33% [at 19.1 µM]
Potency [2]: inactive

Cc1ccc(-n2nc(C(C)(C)C)cc2NC(=O)Nc2cc(COc3cccnc3)[nH]n2)cc1
Potency [1]: inactive
Potency [2]: inactive

O=C(Nc1ccc(N2CCC(C(=O)N3CCOCC3)CC2)cc1)c1cnc(Oc2ccccc2)nc1
Potency [1]: inactive
Potency [2]: inactive

CC1C(=O)OCC2=CC[N+]3([O-])CCC(OC(=O)C(C)(O)C1(C)O)C23 (centres undefined)
Potency [1]: inactive
Potency [2]: inactive

CCNC(=O)OC1CCN(c2nncc3cc(OC)c(OC)cc23)CC1
Potency [1]: inactive
Potency [2]: inactive

O=C(O[C@@H]1O[C@H](CO)[C@@H](O)[C@H](O)[C@H]1O)c1ccccc1
Potency [1]: inactive
Potency [2]: inactive

CCCN(CCN1CCN(c2ccccc2OC)CC1)C1CCc2ncsc2C1 (centres undefined)
Potency [1]: inactive
Potency [2]: inactive

COc1cc(/C=C/C(=O)OCC2OC(OC3(CO)OC(CO)C(O)C3O)C(O)C(O)C2O)ccc1O (centres undefined)
Potency [1]: inactive
Potency [2]: inactive

Cc1ccc(-c2c(-c3nn(C)c4ncnc(N5CC[C@H](N6CCCCC6)C5)c34)cnn2C)cc1
Potency [1]: inactive
Potency [2]: inactive

FC(F)(F)c1nnc2c(Sc3ccccc3)nc3ccc(Cl)cc3n12
Potency [1]: inactive
Potency [2]: inactive
